The list is not random: actives were taken first. Their share in the collection is about 2.9%.
H9c2 protect = modulators protecting cardiomyocytes from myocardial damage; H9c2 cardiomyocytes, H2O2 injury protection, ATPLite, 2 h; protection from H2O2 cell death, % at 20 µM; hit rate 0.63% among 360,000; AID 588492;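 active means compounds giving at least 50% protection of heart cells from peroxide-induced death in the single-dose screen, raw or plate-pattern-corrected value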;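 further: 0% = DMSO wells with peroxide and 100% = DMSO wells without peroxide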
NadD block = NadD (S. aureus) enzyme inhibition | purified NadD enzyme, colorimetric absorbance read-out | inhibition, % at 20 µM | hit rate 0.78% among 360,000 | AID 602399; in the data active means inhibition above about 26%
APOBEC3G inh = APOBEC3G (human) deaminase inhibition | inhibition, % at 20 µM | recombinant A3G, ssDNA deamination FAM/TAMRA fluorescence | Q9HC16 | hit rate 0.28% among 330,000;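 active means inhibition of at least 40% at 20 µM, with no more than 30% in the related APOBEC3A deaminase screen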;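 further: plate controls were DMSO wells with A3G for no effect and wells lacking A3G enzyme for full effect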
Target sequence (Q9HC16 whole entry, looked up): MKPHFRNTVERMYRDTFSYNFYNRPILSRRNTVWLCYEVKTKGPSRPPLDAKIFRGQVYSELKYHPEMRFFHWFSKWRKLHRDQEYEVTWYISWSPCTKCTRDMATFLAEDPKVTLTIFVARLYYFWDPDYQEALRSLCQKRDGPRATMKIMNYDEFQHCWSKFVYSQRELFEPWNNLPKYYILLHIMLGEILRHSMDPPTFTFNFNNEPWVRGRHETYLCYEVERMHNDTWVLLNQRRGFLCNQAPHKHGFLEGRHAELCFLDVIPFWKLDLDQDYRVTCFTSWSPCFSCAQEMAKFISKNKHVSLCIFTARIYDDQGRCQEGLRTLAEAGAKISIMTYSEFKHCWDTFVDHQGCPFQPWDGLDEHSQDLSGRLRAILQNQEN
PfGluPho inh = PfG6PD (Plasmodium falciparum) enzyme inhibition | hit rate 0.78% among 350,000 | PfGluPho enzyme, NADPH resazurin-diaphorase fluorescence | inhibition, % at 20 µM | AID 504690;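 active means inhibition reaching at least a set limit at 20 µM in the primary screen, cut at about 59% in these data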;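 further: 0% = DMSO wells with substrate and 100% = DMSO wells lacking glucose-6-phosphate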
H9c2 TAG inh = inhibitors of triacylglycerol accumulation; H9c2 cells, Nile Red lipid (TAG) fluorescence; cells loaded with 200 µM oleic acid; inhibition, % at 12.5 µM; hit rate 0.66% among 230,000;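 active means pattern-corrected inhibition of lipid staining of at least 50% with the nuclear-stain viability signal not falling by more than 50%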;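 further: 0% = DMSO wells and 100% = triacsin C control wells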
A3A deaminase = human APOBEC3A DNA deaminase inhibition | recombinant A3A, FAM/TAMRA ssDNA deamination fluorescence | AID 493011 | P31941 | inhibition, % at 20 µM | hit rate 0.41% among 330,000;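 active means at least 40% inhibition at 20 µM here, with at most 30% in a related deaminase screen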;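 further: plate controls were A3A with DMSO for no effect and wells lacking A3A enzyme for full effect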
Target sequence (P31941 whole entry, looked up): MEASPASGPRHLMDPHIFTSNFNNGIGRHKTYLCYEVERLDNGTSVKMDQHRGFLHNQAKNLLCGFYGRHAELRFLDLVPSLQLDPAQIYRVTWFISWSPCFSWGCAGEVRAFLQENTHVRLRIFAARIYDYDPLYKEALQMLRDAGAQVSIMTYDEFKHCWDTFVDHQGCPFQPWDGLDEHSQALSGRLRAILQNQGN
APOBEC3A confirm = APOBEC3A (human) deaminase inhibition, confirmed. recombinant A3A, ssDNA deaminase UDG fluorescence assay. shares compounds with A3A deaminase. hit rate 63% among 1,400. inhibition, % at 20 µM;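 active means inhibition reaching a set limit, 80% of the first screen's cutoff, at 20 µM in any replicate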;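 further: plate controls were DMSO wells with A3A for no effect and wells lacking A3A enzyme for full effect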
UDG A3A counter = counter-screen for APOBEC3A inhibitors: UDG. shares compounds with A3A deaminase. UDG counterscreen, FAM/TAMRA uracil oligo fluorescence. inhibition, % at 20 µM. 1,000 tested, under 10 active; call rule not given here
Active calls of the source: *; nt = no result shown.

SMILES	H9c2 protect	NadD block	APOBEC3G inh	PfGluPho inh	H9c2 TAG inh	A3A deaminase	APOBEC3A confirm	UDG A3A counter
COc1cc2c(cc1NC(=O)C(C)N1CCN(S(=O)(=O)c3ccc(C)c(C)c3)CC1)oc1ccccc12 (stereo not drawn)	5	1	0	-20	nt	3	nt	nt
Cc1cc(-c2ccccc2)nc2c(Br)c(C(=O)O)nn12	4	-7	23	4	9	42*	40*	-2
Cc1ccccc1-c1cc(C(=O)Nc2sc(C)c(C)c2C(N)=O)c2ccccc2n1	-6	20	-2	32	8	0	nt	nt
COc1cc(/C=C/c2cc[n+](C)cc2)ccc1OCC(=O)Nc1ccc(Cl)c(Cl)c1	-3	10	13	21	nt	81*	78*	4
O=C(CSc1nccc(=O)[nH]1)N1N=C2/C(=C/c3ccco3)CCCC2C1c1ccco1 (stereo not drawn)	-7	25	27	-14	-34	46*	34*	0
CCCc1cc(=O)oc2cc(C)cc(OCc3nn[nH]n3)c12	8	4	-6	-19	2	-4	nt	nt
CCCCC1(C)OC(=O)C(=Cc2ccc(-c3ccc(Cl)c(C(=O)O)c3)o2)C(=O)O1 (stereo not drawn)	0	0	26	38	0	55*	30*	1
Cc1ccn(C)c(=N)c1	-7	1	10	4	nt	48*	56*	3
C=CCn1c(C)c(/C=C/c2cc[n+](C)cc2)c2ccccc21	-16	19	-5	9	nt	42*	59*	-14
CCN1C(=NCc2ccc(OC)cc2)N[C@@H](c2ccccc2)[C@H](C(=O)OC)[C@H]1C	1	4	8	3	-19	41*	56*	-2
COc1ccc(NC(=O)COc2ccc(/C=C/c3cc[n+](C)cc3)cc2OC)cc1	0	5	7	13	nt	52*	76*	3
CCOc1ccccc1NC(=S)N1CCN(c2ccc(OC)cc2)CC1	0	-1	-4	3	-3	83*	-9	-3
CCn1cc(-c2cc(C(F)(F)F)n3nc(C(=O)O)cc3n2)c(C)n1	10	6	-11	1	nt	54*	29*	-32
COc1ccc(CC(C)CC(=O)Nc2ccc(OC)cc2)cc1 (stereo not drawn)	0	-9	-8	-16	nt	-3	nt	nt
CCN(CC)CCn1c(NC(=O)c2ccccc2O)nc2ccccc21	30	-5	-10	18	29	-7	nt	nt
Cc1ccc(CN2CC(C(=O)N(C)CC(=O)Nc3cccc(F)c3)CC2=O)cc1 (stereo not drawn)	7	-1	-7	3	nt	-1	nt	nt
Cc1ccc2c(c1)N(C)/C(=C/c1cccc[n+]1C)S2	-16	8	23	-4	nt	67*	91*	1
Cc1cccc(Nc2nc3c(c(=O)n(C)c(=O)n3C)n2Cc2ccccc2)c1	3	4	nt	2	28	nt	nt	nt
Cc1ccc(CCCOC(=O)C[N+]2(C)CCOCC2)cc1	-9	20	24	13	-21	42*	89*	4
COC(=O)c1ccc2c(c1)C(C)(C)C(/C=C/c1ccc(O)cc1)=[N+]2C	-17	27	17	22	nt	24	nt	nt
Cc1ncc2c(n1)-c1cc(F)ccc1SC2	2	-1	-9	9	nt	-4	nt	nt
Cc1ccc(Cl)cc1NS(=O)(=O)c1ccc2oc(=O)ccc2c1	-4	2	-4	-19	nt	-1	nt	nt
CCn1c(-c2ccccc2Cl)nn(CC(=O)Nc2ccccc2C)c1=S	5	2	13	1	nt	66*	24	nt
Cc1cc(Br)ccc1SCC(=O)OCC(=O)NCc1ccco1	-2	-2	22	20	14	59*	43*	nt
Cc1ccc(Nc2ccccc2)cc1	-18	-1	-3	-3	-5	-2	nt	nt
SMILES	H9c2 protect	NadD block	APOBEC3G inh	PfGluPho inh	H9c2 TAG inh	A3A deaminase	APOBEC3A confirm	UDG A3A counter
COc1ccc2[nH]c(=O)c(CN(C(=O)c3ccco3)C(C)C)cc2c1	0	-8	26	-16	20	56*	61*	6
CC(CCC(=O)O)C1CCC2C3CCC4C[C@H](O)CCC4(C)C3CC(=O)C12C (stereo partly drawn)	6	-5	-3	-22	nt	2	nt	nt
Cc1cccc(N(C(=O)c2snc(C(N)=O)c2N)C(C(=O)NCc2ccccc2)c2ccncc2)c1 (stereo not drawn)	16	2	2	13	nt	1	nt	nt
O=C(CN1C(=O)S/C(=C/c2ccccn2)C1=O)N1CCOCC1	-1	6	3	-1	nt	57*	2	nt
COc1ccc(CCNCc2cc3ccc(C)cc3[nH]c2=O)cc1OC	-13	-8	-7	3	nt	0	nt	nt
Cc1nc2cc3c(=O)n(C)cnc3cc2n1Cc1ccccc1	5	-1	nt	3	3	nt	nt	nt
O=C(CCc1nc2ccccc2c(=O)[nH]1)OCc1ccccc1F	25	-5	-8	8	nt	2	nt	nt
Cc1ccc(N2C(SCC(=O)O)=NC(=Nc3cccc(C)c3)C23CCCC3)cc1	-10	-3	5	9	-11	44*	15*	-2
COCCn1c(C)cc(C(=O)COC(=O)c2cc3c(s2)CCC3)c1C	-12	16	18	10	5	43*	27*	-3
CCOC(=O)C1=C(C)N(c2ccccc2)C(=O)/C1=C\c1ccco1	5	-6	-2	-1	nt	0	nt	nt
CCC1OC(C(C)C)Cc2[nH][nH]c(=O)c21 (stereo not drawn)	nt	-6	nt	nt	nt	nt	nt	nt
CN(C)c1cccc(C(=O)OCc2cc(=O)oc3cc(O)ccc23)c1	21	10	19	-4	18	74*	75*	-2
COC(=O)C1C/C(=N/NS(=O)(=O)c2ccc(C)cc2)CS1 (stereo not drawn)	3	-3	-6	-6	-9	-4	nt	nt
CN(C)c1cccc(NC2=CC(=[N+]3CCOCC3)CC(C)(C)C2)c1	-5	14	18	-4	-2	41*	18	nt
Cc1nc(NCc2ccco2)c2c3c(sc2n1)CCC3	-18	-1	-3	-1	nt	3	nt	nt
O=C(COC(=O)/C=C/c1ccco1)Nc1ncc(C(F)(F)F)cc1Cl	0	-1	16	1	nt	51*	50*	3
COc1cccc2cc(C(=O)OCC(=O)NCc3ccc4c(c3)OCO4)c(=O)oc12	6	-1	-3	23	17	-1	nt	nt
C/C(N)=C(/C#N)C(=O)CSc1nc2ccccc2c(=O)n1Cc1ccc(F)cc1	-1	-8	15	8	-3	47*	26	nt
Cn1c(N)c(N=O)c(=O)n(C)c1=S	-5	-1	nt	4	-7	nt	nt	nt

Screens as filed in PubChem.
